Source: PubChem (National Center for Advancing Translational Sciences (NCATS))
In the library only some 2.4% were active in any assay of this set; here they are far more common.
D2 ag-1: human D2 receptor agonism in beta-arrestin assay; DiscoveRx PathHunter D2 beta-arrestin, luminescence, 90 min; 100% = 57 uM dopamine signal; activation, % (concentration not given with the values); hit rate 0.084% among 360,000; AID 624465; in the data active = activation above about 40%; inconclusive = between about 15% and that limit
Target sequence (P14416 whole entry, looked up): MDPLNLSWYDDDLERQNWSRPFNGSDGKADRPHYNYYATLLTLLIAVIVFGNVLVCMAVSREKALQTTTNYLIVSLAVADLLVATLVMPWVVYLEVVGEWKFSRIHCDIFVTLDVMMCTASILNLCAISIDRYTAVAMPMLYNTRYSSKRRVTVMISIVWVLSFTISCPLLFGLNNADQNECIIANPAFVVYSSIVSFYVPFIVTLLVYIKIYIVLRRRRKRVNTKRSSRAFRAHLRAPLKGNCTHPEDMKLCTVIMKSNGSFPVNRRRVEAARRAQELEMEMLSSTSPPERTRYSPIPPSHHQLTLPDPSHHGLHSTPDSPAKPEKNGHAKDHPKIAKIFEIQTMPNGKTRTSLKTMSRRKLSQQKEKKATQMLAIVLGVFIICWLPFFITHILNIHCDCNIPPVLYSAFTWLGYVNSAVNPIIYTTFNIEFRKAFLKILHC
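DiscoveRx PathHunter D2 beta-arrestin cells (2,100/well) attached overnight, then compound-stimulated 90 min at 37 C in HBSS/10 mM HEPES/0.1% Tween-20 buffer; beta-galactosidase complementation read by luminescence after 1 h at ambient temperature. Dopamine 57 uM final (EC100) as control.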
D2 PAM-1: positive allosteric modulators of human D2 dopamine receptor; hit rate 0.34% among 340,000; P14416; HEK293 T-REx D2, calcium flux, EC20 dopamine potentiation; AID 485347; potentiation, % at 10 µM;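 active = potentiation over 3 SD above the plate norm, cut at about 30% in these data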
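Calcium flux readout, no-wash dye, 1 read/s. Inducible HEK293 Trex D2 line, overnight 30 C. Compound alone 180 s (agonist flags), then EC20 dopamine, another 180 s to score potentiation.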
D2 ag-2: agonists of human D2 dopamine receptor; P14416; hit rate 0.53% among 340,000; HEK293 T-REx D2 cells, calcium flux agonist mode; activation, % at 2 µM;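 active = activation over 3 SD above normal in the single-dose calcium agonist read, cut at about 30% in these data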
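Agonism scored from kinetic calcium signal (1 read/sec, 180 s) following compound pin transfer, after a 10 s baseline. Cells: HEK293 Trex line expressing inducible D2 receptor coupled to calcium, dye-loaded after overnight culture at 30 C.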
D2 antagonist: antagonizes the human D2 dopamine receptor. HEK293 TREx D2 cells, calcium flux, dopamine EC80. P14416. inhibition, % at 10 µM. AID 485344. hit rate 2% among 340,000; in the data active = inhibition above about 30%; inactive = below that, where a call was filed
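Tetracycline-induced HEK293 TREx cells expressing D2 receptor forced-coupled to calcium signalling, loaded with no-wash calcium dye. Compounds added and calcium flux read 180 s, then dopamine added at EC80 and read a further 180 s.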
D2 PAM-2: positive allosteric modulators of human D2 dopamine receptor | DiscoveRx D2 beta-arrestin cells, luminescence, 90 min; 100% = 57 uM dopamine signal | potentiation, % (test concentration not listed) | hit rate 0.23% among 360,000 | AID 624464 | P14416; in the data active = potentiation above about 50%; inconclusive = mostly about 30% to 49%
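D2 cells co-treated with compound plus 50 nM dopamine (EC20) for 90 min at 37 deg C to detect potentiation. Beta-arrestin recruitment was read as enzyme-fragment luminescence after 1 h at ambient temperature. Full response was set by 57 uM dopamine.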
A number is an active result; . = inactive; ? = inconclusive; / = no result shown.

SMILES	D2 ag-1	D2 PAM-1	D2 ag-2	D2 antagonist	D2 PAM-2
C=CCn1c(=S)[nH]c2scc(-c3ccc(C)o3)c2c1=O	.	.	.	31.8	.
COc1ccccc1N1CCN(Cc2cc3c(cc2[N+](=O)[O-])OCO3)CC1	.	.	.	52	.
CCn1c(=O)cc(SCC(=O)N2CCN(C(=O)c3ccco3)CC2)c2ccccc21	.	.	.	.	.
NC(=S)N=Nc1c(O)n(Cc2ccc(Br)cc2)c2ccccc12	.	.	.	.	52
CCOC(=O)c1[nH]c(C)c(CCC(=O)NCc2ccc(OCC)cc2)c1C	/	.	.	/	/
COc1ccc(NC(=S)N2CCN(c3ccccn3)CC2)cc1	.	.	.	.	.
Cc1nc2ccc(S(=O)(=O)N(C)CC(=O)Nc3cccc(C(F)(F)F)c3)cc2s1	/	.	.	/	/
Cc1ccc2c(c1)cc(C(=O)NCc1ccc(F)cc1)n2C	/	.	.	/	/
Cc1ccc(S(=O)(=O)Nc2cc(C)c(O)c(S(=O)(=O)c3ccc(C)cc3)c2)cc1	.	.	.	.	88
COc1ccc(OC)c(NC(=O)c2cccc(N3C(=O)C4C5C=CC(C6CC56)C4C3=O)c2)c1 (stereo not given)	.	40	.	.	.
Cn1c(CN2CCCCC2)nc2cc(NC(=O)c3cccc(Br)c3)ccc21	.	.	.	.	.
CN(O)/C=C1\C(=O)Nc2ccccc21	.	.	.	.	131
COc1ccc(-c2cc(C(F)(F)F)nc(N3CCCCCC3)n2)cc1	.	.	.	.	.
COc1ccccc1CCNC(=O)c1cc2c(=O)n3cccc(C)c3nc2n1C	/	.	.	/	/
Cc1c(Br)c([N+](=O)[O-])nn1CC(=O)Nc1nccs1	.	52.4	.	.	.
O=C(CSc1ccccc1)NNC(=O)c1ccncc1	.	.	.	57.1	.
CCCCn1cnc2c(=S)nc(N)[nH]c21	.	.	.	.	.
CN(C)CCN(C(=O)c1ccc(S(=O)(=O)N2CCc3ccccc32)cc1)c1nc2ccc(F)cc2s1	.	.	.	69	.
Cc1nc(N)sc1C(=O)N/N=C/c1ccccc1[N+](=O)[O-]	/	.	.	33	/
CCc1ccc(NS(=O)(=O)c2cc(Br)cc3c2N(C(C)=O)CC3)cc1	/	/	.	/	/
C=CCNC(=O)c1onc(CSc2ccc(F)cc2)c1C(=O)O	.	.	.	.	.
CCC(=O)c1ccccc1OCCN1CCN(Cc2ccccc2)CC1	.	.	.	110	.
CSc1nc(C(=O)N2CCCC(N3CCN(c4ccccc4C)CC3)C2)cs1 (stereo not given)	.	.	.	39	.
COc1ccc2cc(CNc3ccc(C)cc3)c(=O)n(CC(=O)Nc3ccc(C)cc3Cl)c2c1	/	.	.	/	/
Nc1c(C(O)(C(F)(F)F)C(F)(F)F)cc(C(O)(C(F)(F)F)C(F)(F)F)c2ccccc12	?	.	.	.	91.4
SMILES	D2 ag-1	D2 PAM-1	D2 ag-2	D2 antagonist	D2 PAM-2
COc1cc(Cl)c(NC(=O)c2cc3ccccn3n2)c(OC)c1	/	.	/	/	/
COc1ccccc1CNC(=O)COC(=O)C1CCN(S(=O)(=O)c2ccc(C)c(C)c2)CC1	.	30	.	.	.
O=C(NNC1CC(=O)N(c2ccc(Br)cc2)C1=O)c1ccco1 (stereo not given)	.	.	38	.	.
CN1CCN(CCCNC(=O)Cn2c(-c3cccs3)cc3cc(Cl)ccc32)CC1	/	.	.	/	/
O=C(ONC1=NCCCCC1)c1cccc([N+](=O)[O-])c1	.	.	.	.	55
c1ccc(-c2csc3ncnc(N4CCN(Cc5ccc6c(c5)OCO6)CC4)c23)cc1	.	.	.	.	.
CC(=O)NCCNC(=O)CCCc1nnc2n(CC(C)C)c(=O)c3sccc3n12	/	.	.	/	/
O=C(CN1CCCN(Cc2ccc(F)cc2Cl)C1=O)NC1CCCCCCC1	.	.	.	.	.
O=C(Cn1c(=O)c(C(F)(F)F)nc2ccccc21)Nc1ccc(Br)cc1F	/	.	/	/	/
CC(C)CC(NC(N)=O)C(=O)NCc1ccccc1Cl (stereo not given)	.	38	.	.	.
O[Si](CCCN1CCCCC1)(c1ccc(F)cc1)C1CCCCC1 (stereo not given)	.	.	.	124	.
CC(NC(=O)Cn1cnnn1)c1cccc(C(F)(F)F)c1 (stereo not given)	.	38	.	.	.
CCN(CC)C(=O)c1ccc(C)c(Br)c1	.	.	.	31	.
CN(c1ccc(OCC(=O)N2CCOCC2)cc1)S(=O)(=O)c1ccc(Cl)cc1	.	.	.	35	.
CC(=O)CCn1c(=O)n(CCC(C)=O)c(=O)n(CCC(C)=O)c1=O	.	36	.	.	.
O=C(c1ccc(F)cc1)C1CCN(C(=S)Nc2ccc(F)cc2)CC1	.	.	.	47.5	.
O=C(Cn1ccn(-c2ccc(F)cc2)c(=O)c1=O)Nc1ccc(F)cc1	/	.	.	/	/
COCCNc1nc(-c2cc3ccccc3o2)cs1	.	.	.	38	.
O=C(Cn1cc(SCc2c(F)cccc2Cl)c2ccccc21)N1CCCC1	/	.	.	/	/
C=CCn1c(SCC(=O)Nc2ncc(Cc3ccc(Br)cc3)s2)nnc1-c1ccncc1	.	32	.	.	.
CCOC(=O)C1CCCN(c2oc(-c3ccc(F)cc3)nc2C#N)C1 (stereo not given)	.	.	.	35.1	.
Brc1ccc(-c2cn3nc4c(nc3n2)CCCC4)cc1	.	.	.	.	.
CC(C)[C@@H](C(=O)OCC(=O)Nc1ccc2c(c1)OCO2)N1C(=O)c2ccccc2C1=O	.	.	.	46.3	.
N#Cc1c(C(F)(F)F)cc(-c2ccccc2Cl)[nH]c1=O	.	.	.	44	.
CCN(CC)CC(O)CN1c2ccccc2Sc2ccccc21 (stereo not given)	.	.	.	.	.
SMILES	D2 ag-1	D2 PAM-1	D2 ag-2	D2 antagonist	D2 PAM-2
Cc1ccc(S(=O)(=O)c2nnn3c2nc(N2CCN(c4cccc(C)c4C)CC2)c2ccccc23)cc1C	/	.	.	/	/
O=C(NCCN1CCOCC1)C12CC3CC(C1)CC(c1ccccc1)(C3)C2	.	.	.	38	.
Cc1ccc(Nc2nnc(C)c(=O)[nH]2)cc1	.	.	.	43.2	.
COc1ccc(NC(=O)c2ccc3c(c2)OCO3)cc1Cl	.	.	.	39	.
CCNc1nc(OC)nc(Oc2ccc(=O)n(-c3ccccc3)n2)n1	.	38	.	.	.
COc1ccccc1C/C(N)=N/OC(=O)c1cccc([N+](=O)[O-])c1	?	.	.	.	70
